We go through 23 molecules from PubChem BioAssay (NCATS).

SMILES strings stand for the structures. Records with an inconclusive call do not appear. The source made the active and inactive calls. Unless noted, the call rests on the fitted dose curve; in most records, active means well fitted curve in the direction sought with a large enough effect; inconclusive means small, poorly fitted or top-dose-only effect, or another doubt; inactive means no such curve, though single readings can be large; an effect the other way counts as inactive or inconclusive.

Experiment [1] addresses Cytochrome P450 1A2 (Homo sapiens) (UniProt P05177). As to the kind of experiment: p450-cyp1a2 (AID 410; calls by dose curve; further: potency means the concentration at half of the fitted maximal effect). An outline of the steps:
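20nM CYP1A2 with 100uM Luciferin-ME (at Km) in 100mM KPO4; compound preincubated 10 min, NADPH regeneration added, 60 min at room temperature. Luciferin quantified by luminescence after detection reagent; normalized to 57 uM furafylline.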

Experiment [2] deals with Mitogen-activated protein kinase 10 (Mus musculus) (UniProt Q61831). Put plainly: JNK3 AlphaScreen Assay (AID 530; active means well fitted curve in either direction with a large enough effect, not every such curve was filed as active;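 further: kinase came from lysate of stimulated human HepG2 cells; signal reports phosphorylation of biotinylated GST-cJun 1-79 at Ser73 with 10 µM ATP; series mostly up to about 57 µM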). A digest of the protocol: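 Inhibitors reduce antibody binding to phosphorylated biotin-cJun, lowering AlphaScreen luminescence. Lysates from HepG2 cells pre-activated by IL-1beta plus TNF-alpha supplied JNK3; compounds were titrated.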
The target of experiment [3] is 3',5'-cyclic-AMP phosphodiesterase 4B (Homo sapiens) (UniProt Q07343). As to the kind of experiment: qHTS Assay for Inhibitors of PDE-IV (AID 607; active means well fitted activation curve with a large enough effect in the main read-out, with a control signal flat, not every such curve was filed as active; further: potency means the concentration at half of the fitted maximal effect). An outline of the steps: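 HEK293 ACTOne cells with CNG channel (1000/well), endogenous PDE4; membrane potential dye, compounds up to 22.9 uM final. Fluorescence Ex 535/Em 590; RO 20-1724 (100 uM final) as reference.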
For orientation: In qHTS, concentration-response curves come from the screen itself.

The target of experiment [4] is Cytochrome P450 3A4 (Homo sapiens) (UniProt P08684). Put plainly: qHTS Assay for Inhibitors and Substrates of Cytochrome P450 3A4 (AID 884). Further: potency means the concentration at half of the fitted maximal effect; nearly all actives have a fitted effect of over 50% in size. An outline of the steps: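 20 nM human CYP3A4 with 25 uM Luciferin-PPXE (at KM) in 200 mM KPO4, preincubated 10 min with compound; NADPH regeneration started a 60 min RT reaction. Luciferin detected by luminescence, normalized to 57 uM ketoconazole as full inhibition.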

For experiment [5] the target is unchanged. As to the kind of experiment: qHTS Assay for Activators of Cytochrome P450 3A4 (AID 885). Further: nearly all actives have a fitted effect of over 65% in size. A digest of the protocol:
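Human CYP3A4 (20 nM) with Luciferin-PPXE at 25 uM (its KM) in 200 mM KPO4; 10 min compound preincubation, then NADPH regeneration and 60 min reaction at RT. Luciferin read by luminescence; normalized to 57 uM ketoconazole full inhibition.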

The target of experiment [6] is Cytochrome P450 2C19 (Homo sapiens) (UniProt P33261). Put plainly: qHTS Assay for Inhibitors and Substrates of Cytochrome P450 2C19 (AID 899). Further: potency means the concentration at half of the fitted maximal effect; nearly all actives have a fitted effect of over 60% in size. A digest of the protocol: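 In 50mM KPO4, the reaction held 5nM enzyme and KM-level (10uM) Luciferin-H EGE; it ran 60 min at 37C after NADPH regeneration and a 10 min compound preincubation. Luminescence values were scaled to 57uM ketoconazole as complete inhibition.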
Sequence of Cytochrome P450 2C19 (Homo sapiens) (P33261 whole entry, looked up): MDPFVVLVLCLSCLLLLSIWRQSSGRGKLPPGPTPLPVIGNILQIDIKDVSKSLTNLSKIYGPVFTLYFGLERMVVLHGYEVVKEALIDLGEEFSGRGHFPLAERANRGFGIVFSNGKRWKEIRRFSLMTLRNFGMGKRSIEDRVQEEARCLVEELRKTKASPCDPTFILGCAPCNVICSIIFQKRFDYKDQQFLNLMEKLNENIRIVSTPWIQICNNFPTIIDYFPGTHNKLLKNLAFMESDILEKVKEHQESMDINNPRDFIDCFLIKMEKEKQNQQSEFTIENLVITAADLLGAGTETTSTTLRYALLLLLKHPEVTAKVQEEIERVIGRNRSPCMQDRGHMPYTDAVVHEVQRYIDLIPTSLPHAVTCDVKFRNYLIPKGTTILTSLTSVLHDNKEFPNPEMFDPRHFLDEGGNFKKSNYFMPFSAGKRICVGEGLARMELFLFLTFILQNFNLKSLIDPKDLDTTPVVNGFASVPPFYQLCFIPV

Sequence of Cytochrome P450 1A2 (Homo sapiens) (P05177 whole entry, looked up): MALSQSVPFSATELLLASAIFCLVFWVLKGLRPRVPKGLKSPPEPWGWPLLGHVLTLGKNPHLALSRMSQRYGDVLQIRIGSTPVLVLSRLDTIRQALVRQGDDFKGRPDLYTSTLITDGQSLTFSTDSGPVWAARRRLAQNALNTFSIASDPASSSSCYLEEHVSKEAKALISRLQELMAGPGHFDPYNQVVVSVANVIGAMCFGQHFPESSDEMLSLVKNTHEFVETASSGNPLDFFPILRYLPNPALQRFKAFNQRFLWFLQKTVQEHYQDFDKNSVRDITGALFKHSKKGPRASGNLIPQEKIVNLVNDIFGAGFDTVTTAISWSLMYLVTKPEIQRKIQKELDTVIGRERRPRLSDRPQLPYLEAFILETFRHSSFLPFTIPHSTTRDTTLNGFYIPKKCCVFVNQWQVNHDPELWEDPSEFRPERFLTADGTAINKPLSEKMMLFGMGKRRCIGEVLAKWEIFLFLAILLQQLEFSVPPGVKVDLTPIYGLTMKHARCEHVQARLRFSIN
Sequence of Cytochrome P450 3A4 (Homo sapiens) (P08684 whole entry, looked up): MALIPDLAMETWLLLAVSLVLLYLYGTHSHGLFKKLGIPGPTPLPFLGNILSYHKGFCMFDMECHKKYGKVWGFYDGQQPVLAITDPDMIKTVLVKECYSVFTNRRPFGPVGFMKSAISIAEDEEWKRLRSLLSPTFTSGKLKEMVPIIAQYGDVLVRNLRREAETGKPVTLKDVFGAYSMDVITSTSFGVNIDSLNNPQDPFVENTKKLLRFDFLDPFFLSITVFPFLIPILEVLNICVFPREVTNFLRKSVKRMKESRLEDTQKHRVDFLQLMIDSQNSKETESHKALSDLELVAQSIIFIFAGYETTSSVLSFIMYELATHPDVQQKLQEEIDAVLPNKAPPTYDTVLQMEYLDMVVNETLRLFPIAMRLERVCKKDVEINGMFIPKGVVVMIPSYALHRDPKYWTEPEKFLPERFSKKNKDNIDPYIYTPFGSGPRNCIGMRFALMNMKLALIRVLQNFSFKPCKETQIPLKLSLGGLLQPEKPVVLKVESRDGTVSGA
Sequence of 3',5'-cyclic-AMP phosphodiesterase 4B (Homo sapiens) (Q07343 whole entry, looked up): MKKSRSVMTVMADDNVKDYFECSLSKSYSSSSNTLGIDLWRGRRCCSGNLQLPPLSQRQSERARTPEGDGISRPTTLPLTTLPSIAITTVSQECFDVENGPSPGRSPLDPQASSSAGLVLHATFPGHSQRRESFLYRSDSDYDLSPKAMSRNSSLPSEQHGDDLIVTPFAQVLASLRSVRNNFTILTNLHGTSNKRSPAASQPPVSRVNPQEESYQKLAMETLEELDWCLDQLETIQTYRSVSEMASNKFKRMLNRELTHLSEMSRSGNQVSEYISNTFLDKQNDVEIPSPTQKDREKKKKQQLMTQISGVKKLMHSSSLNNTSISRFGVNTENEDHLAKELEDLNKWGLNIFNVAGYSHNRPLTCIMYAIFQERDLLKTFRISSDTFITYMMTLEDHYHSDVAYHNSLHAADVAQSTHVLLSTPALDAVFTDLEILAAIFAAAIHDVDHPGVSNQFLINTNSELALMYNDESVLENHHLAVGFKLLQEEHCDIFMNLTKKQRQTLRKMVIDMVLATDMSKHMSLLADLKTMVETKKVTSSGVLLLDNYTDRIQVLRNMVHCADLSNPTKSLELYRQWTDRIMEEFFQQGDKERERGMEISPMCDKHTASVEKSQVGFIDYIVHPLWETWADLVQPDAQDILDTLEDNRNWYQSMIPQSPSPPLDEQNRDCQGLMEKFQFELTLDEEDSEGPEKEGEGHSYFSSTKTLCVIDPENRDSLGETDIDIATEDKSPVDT

In the case of `COC(=O)[C@@]1(Cc2ccc(F)cc2)[C@H]2c3cc(C(=O)N(C)C)n(Cc4ccc(C(F)(F)F)nc4)c3C[C@H]2CN1C(=O)c1ccccc1`, the Potency entry in experiment [1], in experiment [2], in experiment [3] and in experiment [5] was “inactive” in each case. In addition, in experiment [4], the Potency was 1.26 µM (active).
As to `C[C@@H](C(=O)Nc1ccc2ccccc2c1)[C@@H]1C[C@@]1(C)[C@@H](NC(=O)OCc1ccccc1)c1ccccc1`, the values for the Potency in experiment [1], in experiment [4] and in experiment [6] were 15.8 µM (active), 7.94 µM (active) and 3.16 µM (active), respectively. For the same molecule, the Potency result in experiment [2], in experiment [3] and in experiment [5] was “inactive” throughout.
As for `COC(=O)[C@@]1(Cc2ccccc2)[C@H]2c3cc(C(=O)N4CCCC4)n(CCc4ccccn4)c3C[C@H]2CN1C(=O)c1ccccc1`, the Potency result in experiment [1], in experiment [2], in experiment [3] and in experiment [5] was “inactive” throughout. For the same molecule, the Potency in experiment [4] is 2 µM (active).
In the case of `C=C(CC1([C@@H](NP(=O)(c2ccccc2)c2ccccc2)[C@H]2C[C@@H]2CCCC)CC1)c1cccc(OC)c1`, the results for the Potency in experiment [1] and in experiment [4] were 12.6 µM (active) and 2.51 µM (active), respectively. Besides, the Potency entry in experiment [2], in experiment [3] and in experiment [5] was “inactive” throughout.
Consider `C=C1C(=O)C=C2CN(C(=O)c3ccccc3)[C@@](Cc3ccc(OC)cc3)(C(=O)OC)[C@@H]12`, for which the Potency in experiment [1] is 15.8 µM (active); in experiment [3] it was 1.58 µM (active); in experiment [4] it was 1.58 µM (active). Besides, the Potency entry in experiment [2] and in experiment [5] was “inactive” throughout.
Regarding `Cc1cc(CNC(=O)[C@H]2C[C@@H]2[C@H](NP(=O)(c2ccccc2)c2ccccc2)c2ccccc2)nn1C`, the Potency result in experiment [1], in experiment [2], in experiment [3] and in experiment [5] was “inactive” in each case. Also, the Potency in experiment [4] was 2.51 µM (active).
For `COC(=O)[C@@]1(Cc2ccc(F)cc2)[C@H]2c3cc(C(=O)N4CCCC4)n(Cc4c(CO)[nH]cc(C)c4=O)c3C[C@H]2CN1C(=O)c1ccccc1`, the figures for the Potency in experiment [1] and in experiment [4] were 20 µM (active) and 2 µM (active), respectively. Also, the Potency entry in experiment [2], in experiment [3] and in experiment [5] was “inactive” each time.
On to `COC(=O)[C@H]1C[C@@H]1[C@H](NC(=O)c1cc(C)nn1C)c1ccccc1`, for which the Potency in experiment [1] was 20 µM (active); in experiment [4], 6.31 µM (active). The Potency entry in experiment [2], in experiment [3] and in experiment [5] was “inactive” each time.
On to `COC(=O)[C@@]1(Cc2ccc(F)cc2)[C@H]2c3cc(C(=O)N(C)C)n(Cc4c(CO)[nH]cc(C)c4=O)c3C[C@H]2CN1C(=O)c1ccccc1`, for which the Potency in experiment [1] was 25.1 µM (active); in experiment [4], 1.58 µM (active). The Potency entry in experiment [2], in experiment [3] and in experiment [5] was “inactive” in each case.
Regarding `C[C@@H](C(=O)Nc1ccc2ccccc2c1)[C@@H]1C[C@@]1(C)[C@@H](N)c1ccccc1`, the Potency in experiment [1] is 15.8 µM (active); in experiment [4], 7.94 µM (active). In addition, the Potency result in experiment [2], in experiment [3] and in experiment [5] was “inactive” throughout.
`COc1ccc(COC2OC[C@]3(C)[C@H]4C5=C(CN3C(=O)OC(C)(C)C)[C@H](C)C(CO)C(CO)C5CC[C@@H]24)cc1` (stereo not given in full): the Potency result in experiment [1], in experiment [2], in experiment [3] and in experiment [5] was “inactive” each time. In addition, the Potency in experiment [4] was 7.94 µM (active).
As to `COC(=O)Cn1c(C(=O)N2CCCC2)cc2c1C[C@H]1CN(C(=O)c3ccccc3)[C@@](Cc3ccc(F)cc3)(C(=O)OC)[C@@H]21`, the Potency in experiment [1] is 15.8 µM (active); in experiment [4] it was 3.16 µM (active). Moreover, the Potency result in experiment [2], in experiment [3] and in experiment [5] was “inactive” each time.
Take `COC(=O)[C@H]1C[C@@H]1[C@H](NC(=O)c1cccnc1)c1ccccc1`: the Potency in experiment [1] is 12.6 µM (active); in experiment [4], 5.01 µM (active). In addition, the Potency entry in experiment [2], in experiment [3] and in experiment [5] was “inactive” each time.
With `COC(=O)[C@@]1(Cc2ccccc2)[C@H]2c3cc(C(=O)N4CCCC4)n(Cc4c(CO)[nH]cc(C)c4=O)c3C[C@H]2CN1C(=O)c1ccccc1`, the values for the Potency in experiment [1] and in experiment [4] were 5.01 µM (active) and 2.51 µM (active), respectively. Besides, the Potency result in experiment [2], in experiment [3] and in experiment [5] was “inactive” each time.
For `CCCc1cc2c(n1Cc1ccc(OC)cc1)C(C)C1CN(C(=O)c3ccccc3)C(C)(C(=O)OC)C21` (stereo not given), the Potency was 15.8 µM (active) in experiment [1] and 3.16 µM (active) in experiment [4]. Besides, the Potency result in experiment [2], in experiment [3] and in experiment [5] was “inactive” in each case.
As to `COC(=O)[C@@]1(Cc2ccc(F)cc2)[C@@H]2[C@@H](CC(=O)[C@H]2CC(=O)C(=O)N(C)C)CN1C(=O)c1ccccc1`, the Potency result in experiment [1], in experiment [2], in experiment [3] and in experiment [5] was “inactive” each time. In addition, the Potency in experiment [4] is 6.31 µM (active).
For the molecule `CC1(C)C(=O)C(c2ccccc2)=C2CN3C(=O)N(CCc4ccccc4)C(=O)C3(Cc3ccc(F)cc3)C=C21` (stereo not given), the Potency in experiment [1] is 15.8 µM (active); in experiment [4], 3.16 µM (active). The Potency entry in experiment [2], in experiment [3] and in experiment [5] was “inactive” each time.
Consider `CNC(=O)[C@H](C)[C@H]1C[C@]1(C)[C@H](NC(=O)OCc1ccccc1)c1ccccc1`, for which the values for the Potency in experiment [1] and in experiment [4] were 20 µM (active) and 2 µM (active), respectively. For the same molecule, the Potency entry in experiment [2], in experiment [3] and in experiment [5] was “inactive” in each case.
Consider `COC(=O)[C@@]1(Cc2ccc(OC)cc2)[C@H]2c3cc(C(=O)N4CCCC4)n(Cc4ccc(C(F)(F)F)nc4)c3C[C@H]2CN1C(=O)c1ccccc1`, for which the Potency result in experiment [1], in experiment [2], in experiment [3] and in experiment [5] was “inactive” throughout. Besides, the Potency in experiment [4] was 3.16 µM (active).
For `COC(=O)[C@@]1(Cc2ccc(F)cc2)[C@H]2c3cc(C(=O)N4CCCC4)n(Cc4ccc(Cl)c(C(F)(F)F)c4)c3C[C@H]2CN1C(=O)c1ccccc1`, the Potency entry in experiment [1], in experiment [2], in experiment [3] and in experiment [5] was “inactive” each time. Moreover, in experiment [4], the Potency is 2.51 µM (active).
For the molecule `O=C(NCc1cc(F)cc2c1OCCO2)[C@H]1C[C@@H]1[C@H](NP(=O)(c1ccccc1)c1ccccc1)c1ccccc1`, the Potency in experiment [1] was 15.8 µM (active). Besides, the Potency result in experiment [2], in experiment [3] and in experiment [5] was “inactive” each time.
For `C[C@@H](C(=O)Nc1ccc2ccccc2c1)[C@@H]1C[C@@]1(C)[C@@H](NC(=O)Oc1ccc(F)cc1)c1ccccc1`, the Potency result in experiment [1], in experiment [2], in experiment [3] and in experiment [5] was “inactive” in each case.
For the molecule `CCCC[C@@H]1C[C@H]1C(NC(=O)c1cccnc1)c1ccc(Cl)cc1` (stereo not given in full), the Potency in experiment [1] was 7.94 µM (active); in experiment [4], 0.0794 µM (active); in experiment [6] it was 2 µM (active). The Potency result in experiment [2], in experiment [3] and in experiment [5] was “inactive” throughout.
